MEKK2wt PB1 HTS: raises or lowers MEK5 binding to wildtype human MEKK2 PB1 domain | Q9Y2U5 | bead flow cytometry, Alexa488-MEK5 binding to MEKK2 WT; actives lie on both sides | binding response (% of control), % at 10 µM | 1.1% of 290,000 active; in the data active means binding response below about 67% or above about 130%; inconclusive means no clear call, values can overlap the other calls; inactive means in between
UBC13 inh: inhibitors of human UBC13 polyubiquitin chain formation; AID 485273; 0.47% of 330,000 active; TR-FRET; P61088; inhibition, % at 20 µM; in the data active means inhibition above about 45%, passing the limit was not always enough; inconclusive means no clear call, values can overlap the other calls
Target sequence (P61088 whole entry, looked up): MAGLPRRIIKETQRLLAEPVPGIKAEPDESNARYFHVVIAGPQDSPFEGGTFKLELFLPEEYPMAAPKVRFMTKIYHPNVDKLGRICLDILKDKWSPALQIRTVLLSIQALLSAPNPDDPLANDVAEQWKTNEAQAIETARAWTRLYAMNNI
MEKK2 mut-MEK5: signal of MEK5 binding to mutant human MEKK2 PB1 domain; bead flow cytometry, Alexa488-MEK5 binding to MEKK2 mutant; percent response, % at 10 µM; 0.35% of 290,000 active; in the data active means percent response above about 24%, passing the limit was not always enough
MEKK3 PB1 HTS: modulators (inhibitors or enhancers) of MEK5 binding to human MEKK3 PB1 domain; AID 1529; binding response (% of control), % at 10 µM; Q99759; 1.4% of 290,000 active; bead-based flow cytometry, Alexa488-MEK5 binding to MEKK3; actives lie on both sides; 0 = blocked by unlabeled MEK5, 100 = vehicle;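 active means binding response more than 3 SD above or below the average of its plate-row segment, actives on both sides; inconclusive means wells at one plate position flagged as instrument error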;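 further: Alexa488 bead fluorescence after subtracting the streptavidin-only scavenger bead signal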
Target sequence (Q99759 whole entry, looked up, the tested form may be a part): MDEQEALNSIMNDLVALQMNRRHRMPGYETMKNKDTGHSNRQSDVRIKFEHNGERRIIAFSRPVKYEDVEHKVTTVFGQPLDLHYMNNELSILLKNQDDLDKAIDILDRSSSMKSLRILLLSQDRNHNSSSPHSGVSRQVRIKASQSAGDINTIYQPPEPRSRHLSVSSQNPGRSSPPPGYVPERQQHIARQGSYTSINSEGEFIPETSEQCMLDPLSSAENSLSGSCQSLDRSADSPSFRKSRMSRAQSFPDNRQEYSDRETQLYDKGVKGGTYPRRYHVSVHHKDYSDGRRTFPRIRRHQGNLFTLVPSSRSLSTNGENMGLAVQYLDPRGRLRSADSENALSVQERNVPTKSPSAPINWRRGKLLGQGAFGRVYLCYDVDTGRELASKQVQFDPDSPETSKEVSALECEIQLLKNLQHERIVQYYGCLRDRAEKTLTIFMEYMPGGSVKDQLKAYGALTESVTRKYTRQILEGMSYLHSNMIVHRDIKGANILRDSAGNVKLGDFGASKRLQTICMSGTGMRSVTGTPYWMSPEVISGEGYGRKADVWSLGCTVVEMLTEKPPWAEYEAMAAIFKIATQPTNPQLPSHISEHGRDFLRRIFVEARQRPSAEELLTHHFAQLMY
MEKK2wt confirm: raises or lowers MEK5 binding to wildtype human MEKK2, retest; shares compounds with MEKK3 PB1 HTS; AID 1892; 2.4% of 5,900 active; bead flow cytometry, Alexa488-MEK5 binding to MEKK2 WT; actives lie on both sides; binding response (% of control), % at 10 µM; in the data active means binding response below about 16% or above about 210%; inactive means in between
MEKK2mut-MEK5: signal of MEK5 binding to mutant human MEKK2, retest; shares compounds with MEKK3 PB1 HTS; bead flow cytometry, Alexa488-MEK5 binding to MEKK2 mutant; percent response, % at 10 µM; 2% of 5,900 active; AID 1893; in the data active means percent response mostly above about 71%, no sharp cut-off; inactive means mostly below about 38%;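 further: higher means compound restores mutant binding toward wildtype level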
MEKK3 confirm: confirmation of inhibitors of MEK5 binding to human MEKK3 | bead flow cytometry, Alexa488-MEK5 binding to MEKK3; stronger effect = lower value | AID 1894 | shares compounds with MEKK3 PB1 HTS | binding response (% of control), % at 10 µM | 1.8% of 5,900 active;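 active means binding response below 72% of control, or above a set upper limit, though filed actives all read lower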
Numbers stand for hits; 0 = inactive; ? = inconclusive; - = not tested or not shown; + = active, no number; [ ] = remark or other dose. Sampled rows, rich in hits. Any-hit rate of the full collection: about 2.3%.

SMILES | MEKK2wt PB1 HTS | UBC13 inh | MEKK2 mut-MEK5 | MEKK3 PB1 HTS | MEKK2wt confirm | MEKK2mut-MEK5 | MEKK3 confirm
O=C(CN1C(=O)COc2ccc(S(=O)(=O)N3CCOCC3)cc21)NCc1ccccn1 | 0 | 0 | 0 | 0 | - | - | -
Cc1cc(C)c([N+](=O)[O-])cc1-c1ccc(/C=N/c2c(-c3ccco3)nc3ccccn23)o1 | -3.0[inhibitor] | 0 | 0 | 0 | 0 | 0 | 0
COc1c2ccc(OCC/C(C)=C/C(=O)C=C(C)C)cc2nc2occc12 | - | 0 | - | - | - | - | -
Cc1c(Cl)cccc1NC(=O)C1CCN(S(C)(=O)=O)CC1 | - | 0 | 254 | 0 | 0 | 0 | 0
Cc1cnc(C(=O)Nc2ccccc2-n2cccc2)cn1 | 0 | 0 | 0 | 0 | - | - | -
O=C(Cc1ccc(Cl)cc1)N1CCN(C(=O)c2ccco2)CC1 | 0 | 0 | 0 | 0 | - | - | -
CCN(CC)CCN(C(=O)c1ccc(Br)s1)c1nc2cc3c(cc2s1)OCCO3 | 138 | 0 | 0 | 0 | 0 | 0 | 0
CC(C)CCNC(=O)C1CCC(CNc2c(N3CCCC3)c(=O)c2=O)CC1 (centres undefined) | 0 | 0 | 0 | 0 | - | - | -
CCOc1ccccc1C(=O)NCC(=O)OCCOc1cccc(Cl)c1 | 0 | 0 | 0 | 0 | - | - | -
CC(=O)c1ccc(N2CCc3ccccc3C2)c([N+](=O)[O-])c1 | 0 | 0 | 0 | 72.0[inhibitor] | 0 | 0 | 0
COc1ccc(CCC(C)NCCc2ccc(Cl)cc2Cl)cc1 (centres undefined) | 152.0 | 0 | 0 | 0 | 0 | 0 | 0
O=C(/C=C/N1CCN(Cc2ccccc2)CC1)C(F)(F)F | 0 | 0 | 0 | 62[inhibitor] | 0 | 0 | 0
CCN(CC)CCN(C(=O)c1ccc2ncsc2c1)c1nc2cc3c(cc2s1)OCO3 | 0 | 0 | 0 | 0 | - | - | -
CN(CCCCCNC(=O)/C=N/O)Cc1ccccc1 | 0 | - | 0 | 0 | - | - | -
Cc1cccc(C)c1Nc1ncnc(N)c1[N+](=O)[O-] | 0 | 0 | 51 | 0 | 0 | 0 | 0
CC1(CCc2ccc3c(c2)OCO3)NCCc2c1[nH]c1ccccc21 (centres undefined) | 0 | 0 | 25 | 0 | 0 | 0 | 0
C=CCN=C1SC(C)(C)C(=O)N1S(=O)(=O)c1ccc(C)cc1 | 0 | 0 | 0 | 0 | - | - | -
CCN(CC)CCCN(C(=O)c1ccccc1C)c1nc(-c2ccc(OC)cc2)cs1 | 145 | 0 | 0 | 0 | 0 | 0 | 0
CCCn1c(N)c(C(=O)CSc2nnc3ccccn23)c(=O)n(C)c1=O | - | 0 | - | - | - | - | -
COc1ccc(NS(=O)(=O)c2cccc3cccnc23)cc1 | 0 | 0 | 0 | 72.0[inhibitor] | 0 | 0 | 0
Cc1ccc(N2CC(C(=O)Nc3cccnc3)CC2=O)cc1C (centres undefined) | 0 | 0 | 0 | 0 | - | - | -
C=CC#CC[N+]1(CC#Cc2ccccc2)CCOCC1 | 0 | - | 0 | 51.0[inhibitor] | 0 | 0 | 35.0
CC(C)n1c(O)c(N=NC(=O)Cc2csc(N3CCOCC3)n2)c2ccccc21 | - | 0 | - | - | - | - | -
COc1ccccc1CNC(=O)CN1C(=O)NC(c2ccccc2)(c2ccc(C)c(C)c2)C1=O (centres undefined) | - | 0 | - | - | - | - | -
Nc1nc(NCC2CCCO2)nc(Nc2ccc(F)cc2)c1[N+](=O)[O-] (centres undefined) | 0 | 0 | 0 | 199 | 0 | 0 | 0
SMILES | MEKK2wt PB1 HTS | UBC13 inh | MEKK2 mut-MEK5 | MEKK3 PB1 HTS | MEKK2wt confirm | MEKK2mut-MEK5 | MEKK3 confirm
C#CC(=O)N(c1ccc(OC)c(OC)c1)C(C(=O)NC1CCCC1)c1cccs1 (centres undefined) | 0 | 0 | 0 | 125.0 | 0 | 0 | 0
CCC(=O)Nc1ccccc1C(=O)OCc1ccc(C(=O)c2ccccc2)cc1 | 0 | 0 | 0 | 0 | - | - | -
COc1ccc2cc(/C=N/O)c(Cl)nc2c1 | 0 | 0 | 0 | 67[inhibitor] | 0 | 0 | 0
COc1cc2ccccc2cc1C(=O)N(CCN(C)C)c1nc2c(C)cccc2s1 | 0 | 0 | 0 | 0 | - | - | -
CC1=CC2=NC(=O)/C(=C/c3cccn3Cc3ccccc3)C(=N)N2O1 | 0 | 0 | 0 | 0 | - | - | -
CCC(=C(c1ccc(OC)cc1)c1ccc(OC)cc1)c1cn(CC(O)CN(CCO)CCO)c2ccccc12 (centres undefined) | 149.0 | 0 | 0 | 0 | 0 | 0 | 0
CCN(CCn1cccn1)C(=O)CCc1nnc(CCCc2ccccc2)o1 | 151.0 | 0 | + | 131.0 | 0 | 0 | 0
O=C1CC(c2cccc(Cl)c2)c2cc3c(cc2N1)CCC3 (centres undefined) | -2.0[inhibitor] | 0 | 0 | 2.0[inhibitor] | 0 | 0 | 0
Cc1cc(OCc2cc(C(=O)NCCN3CCCCC3CO)no2)cc(C)c1Cl (centres undefined) | 136 | 0 | 0 | 0 | 0 | 0 | 0
COc1cccc(C(=O)N/N=c2\sc3ccccc3n2C)c1 | 0 | 0 | 0 | 0 | - | - | -
COCc1nnc(NC(=O)CCc2ccccc2)s1 | 2.0[inhibitor] | 0 | 0 | 2.0[inhibitor] | 0 | 0 | 0
Cc1ccc(NC(=O)CSc2nnc(COc3ccc(C#N)cc3)n2-c2ccccc2)cc1C | 1.0[inhibitor] | 0 | 0 | 1.0[inhibitor] | 0 | 0 | 0
Cc1cc(C)c2nc3sc(C(=O)N4CCOCC4)c(N)c3cc2c1 | 17[inhibitor] | 0 | 0 | 29[inhibitor] | 0 | 0 | 0
O=C(NNC(=O)c1cccs1)c1ccc(Cl)c(Cl)c1 | 0 | 0 | 0 | 149 | 0 | 0 | 0
N#CCc1nc2n(n1)Cc1ccccc1-2 | 136 | 0 | - | 124 | 0 | 0 | 0
COc1cccc(CN(C)C(=O)C2CCN(S(=O)(=O)c3cccs3)CC2)c1OC | - | 0 | - | - | - | - | -
Cn1c(-c2ccc(C(C)(C)C)cc2)n[nH]c1=S | 0 | 0 | 0 | 81[inhibitor] | 0 | 0 | 0
COc1ccc(NC(=O)NCCCN2CCN(c3cc(C)ccc3C)CC2)cc1 | 135.0 | 0 | 25.0 | 0 | 0 | 0 | 0
N/C(Cc1cccc2ccccc12)=N\OC(=O)Cc1cccs1 | 0 | 0 | 0 | 144 | 0 | 0 | 0
CC(C)N1CCN(Cc2coc3ccccc3c2=O)CC1CCO (centres undefined) | 0 | 0 | 0 | 131.0 | 0 | 0 | 64.0
N#Cc1ccc2ccn(CC(=O)NC3CCCCCC3)c2c1 | 0 | 0 | 0 | 0 | - | - | -
COc1ccccc1NCC(O)COc1ccc(C(C)(C)C)cc1 (centres undefined) | 0 | 0 | 0 | 0 | - | - | -
CCN1CCN(C(=O)c2cc(-c3ccc(Cl)s3)nc3ccccc23)CC1 | 0 | 0 | 0 | 0 | - | - | -
COc1ccc(C(=O)N[C@H](C(=O)Nc2nc3c(s2)CCCC3)C(C)C)cc1 | 0 | 0 | 0 | 0 | - | - | -
COc1cccc(C(=O)N(CN2CCCC2=O)c2ccccc2OC)c1 | 0 | 0 | 0 | 0 | - | - | -
Cc1cccn2c(=O)nc(SCC(=O)N3CCC(Cc4ccccc4)CC3)nc12 | - | 0 | - | - | - | - | -
Cc1cc(OCCOCCNCc2ccccc2)ccc1C(C)C | 134.0 | 0 | 0 | 0 | 0 | 0 | 0

From PubChem
